This is a sample that favours compounds with a hit; in the whole collection about 1.3% have one here.
VACV mCherry inh: inhibitors of vaccinia virus infection (mCherry reporter signal); Potency, µM (titrated, usually from 36.5 µM), for the others: top-dose activity change, negative = inhibition, hits mostly inhibitors; Vaccinia virus mCherry reporter infection, fluorescence; 0.63% of 310,000 active; calls by dose curve; tested in A549 cells; note: nearly all actives have a fitted effect of over 35% in size
AMA1-RON2 inh: AMA1-RON2 (P. falciparum) interaction inhibition; AlphaScreen AMA1-biotinylated RON2 peptide binding; Potency, µM (series often up to 58.2 µM), without a hit: top-dose activity change, negative = inhibition, hits mostly inhibitors; 0.2% of 360,000 active;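 note: 0% = vehicle wells and -100% = peptide control; nearly all actives have a fitted effect of over 45% in size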
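AMA1 (3D7) with his tag at 25 nM final met compounds first, then biotinylated RON2 peptide at 25 nM; detection used donor plus acceptor beads, 10 µg/mL apiece, read by AlphaScreen after 30 min at room temperature.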
LmPK inhibitor: inhibitors of Leishmania mexicana pyruvate kinase; 0.37% of 290,000 active; AID 1721; Q27686; Potency, µM (titrated, usually from 57.5 µM), inactives show top-dose activity change, negative = inhibition, most hits filed as inhibitors; purified LmPK, Kinase-Glo ATP luminescence, 1 h
Target sequence (Q27686 whole entry, looked up): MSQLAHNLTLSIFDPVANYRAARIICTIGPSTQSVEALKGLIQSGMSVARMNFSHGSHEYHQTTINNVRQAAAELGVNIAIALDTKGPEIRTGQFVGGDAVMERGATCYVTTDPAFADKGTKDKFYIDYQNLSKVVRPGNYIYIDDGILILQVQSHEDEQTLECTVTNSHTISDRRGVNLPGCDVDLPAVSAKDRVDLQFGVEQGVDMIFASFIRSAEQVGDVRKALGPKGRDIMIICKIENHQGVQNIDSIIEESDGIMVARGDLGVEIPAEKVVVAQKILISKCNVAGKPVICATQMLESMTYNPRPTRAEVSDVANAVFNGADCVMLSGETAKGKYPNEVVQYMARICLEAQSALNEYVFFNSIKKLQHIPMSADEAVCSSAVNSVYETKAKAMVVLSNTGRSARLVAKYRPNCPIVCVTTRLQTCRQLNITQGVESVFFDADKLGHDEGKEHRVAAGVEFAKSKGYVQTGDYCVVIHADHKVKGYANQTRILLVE
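ATP generated from ADP (0.1 mM) and PEP (0.5 mM) by 0.1 nM LmPK over 1 h at room temperature (pH 7.2 imidazole buffer) was detected by coupled luciferase luminescence. Values were normalized to uninhibited and no-enzyme wells.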
Vaccinia Venus: inhibitors of vaccinia virus (Venus reporter); Vaccinia virus Venus reporter expression, fluorescence; Potency, µM (titrated, usually from 36.5 µM), without a hit: at the top dose activity change, negative = inhibition, usual class: inhibitors; 0.46% of 330,000 active; AID 720580; calls by dose curve; tested in A549 cells; note: nearly all actives have a fitted effect of over 30% in size
TbPYK inhibitor: blocks Trypanosoma brucei pyruvate kinase. Potency, µM (top dose mostly 76.8 µM), without a hit: top-dose activity, negative = inhibition, actives largely listed as inhibitors. Q57TT1. TbPYK enzyme, Kinase-Glo Plus ATP luminescence, 45 min. 0.12% of 410,000 active; note: nearly all actives have a fitted effect of over 50% in size
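Assay buffer: 50 mM TEA pH 7.2, 100 mM KCl, 10 mM MgCl2, 0.05% BSA, 0.01% Tween-20. Pyruvate kinase from T. brucei plus substrate met compound, then ADP (130 uM final). Luminescence was read post 45 min RT.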
RE007 growth inh: less growth of the S. pombe RE007 Vpr strain; AID 651644; Potency, µM (top dose mostly 92.2 µM), for inactives: at the top dose activity change, negative = less growth, usual class: inhibitors; S. pombe RE007 Vpr strain, BacTiter-Glo ATP luminescence, 24 h; 0.21% of 360,000 active; active = well fitted falling curve with a large enough effect; inconclusive = small, poorly fitted or top-dose-only effect; inactive = no such curve, though single readings can be large or run the other way; note: nearly all actives have a fitted effect of over 50% in size
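Fission yeast RE007 carrying one integrated HIV-1 vpr copy, seeded at OD 0.01 in PMG+AL medium with 23 nL pinned compound. Grown 24 h at 30 degrees; viability read by BacTiter-Glo luminescence after 5 min.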
* marks the source's active call; other numbers are inactive results; i = inactive; ? = inconclusive; / = no result shown; ! = a repeat was not active; [ ] = another dose, or the depositor's remark. Unless noted, calls come from the whole dose curve; as a rule, active = well fitted curve in the direction sought with a large enough effect; inconclusive = small, poorly fitted or top-dose-only effect, or another doubt; inactive = no such curve, though single readings can be large; an effect the other way counts as inactive or inconclusive. Unless noted, % is set by controls: 0 for no effect and ±100 for the full control effect; potency is the fitted concentration of half-maximal effect.

SMILES	VACV mCherry inh	AMA1-RON2 inh	LmPK inhibitor	Vaccinia Venus	TbPYK inhibitor	RE007 growth inh
C#CCOCCOCCOCCNc1nc(N2CCN(C(=O)CCCCCCCCCCNC(=O)Cn3cc(C[C@@H](C)O)nn3)CC2)nc(N2CCN(C(=O)CCCCCCCCCCNC(=O)[C@@H]([C@H](C)O)n3cc(C)nn3)CC2)n1	-26.1%	8.9%	/	?	1.0%	0.7%
CCCc1cc(=O)oc2c3c(c4c(c12)OC(C)(C)C=C4)OC(C)C(C)C3O (centres undefined)	11.2µM*	0.0%	9.8%	?	-2.7%	-16.7%
Cc1ccc(N)cc1O	-14.5%	11.2%	/	-2.9%	0.1%	-2.7%
CC/C=C1/N=C2C(=O)N(C)C(=O)N=C2N(C)N1	1.78µM*	/	/	2.24µM*	/	/
CC(=O)OCC(=O)Nc1ccc([N+](=O)[O-])cc1Cl	-4.9%	15.8%	6.0%	-6.0%	6.2%	-1.8%
CCN1CCN(C(=O)c2ccc(-c3nc4ccccc4s3)s2)CC1	-21.9%	4.3%	-4.8%	-19.6%	-2.7%	-10.2%
Nc1c(S(=O)(=O)c2ccccc2)c2nc3ccccc3nc2n1/N=C/c1cccc(O)c1	/	-4.6%	-1.5%	11.2µM*	-5.9%	-5.0%
COc1ccc(-c2cc(C(=O)N/N=C/c3sccc3C)c3ccccc3n2)c(OC)c1	28.2µM*	0.2%	1.1%	-19.7%	3.6%	-16.8%
Cc1ccc(NCc2cccn2-c2nnc(N3CCC(C(=O)NCCc4ccccc4)CC3)s2)cc1	-25.8%	/	/	-20.3%	2.9%	/
Cc1cccc(OCCCC(=O)NC(C)C)c1	/	-7.0%	-7.4%	11.2µM*	-5.0%	7.8%
O=[N+]([O-])c1ccc(C=Nc2cccc3ccccc23)s1	-18.5%	-29.3%	0.6%	-6.1%	-12.7%	22.4µM*
O=C(O)C1CSC(c2coc3ccccc3c2=O)N1 (centres undefined)	-12.0%	1.8%	-2.4%	-2.5%	-11.1%	39.8µM*
CN1CCc2c(n(CC(O)CNCc3ccccc3)c3ccccc23)C1=O (centres undefined)	i	-4.8%	2.0%	-11.1%	-4.8%	-4.5%
COc1ccc(CNC(=O)C2Cc3c(-c4ccccc4Oc4ccccc4)ccnc3O2)cc1OC (centres undefined)	i	-15.9%	/	-2.0%	-1.8%	-4.9%[18.4 µM]
CCn1c2ccccc2c2cc(NC(=O)COC(=O)Cc3cn4ccsc4n3)ccc21	/	-25.9%	0.7%	10µM*	-5.5%	2.4%
CC(C)Nc1nc(-c2ccccn2)nc(-c2ccccc2)c1C#N	-18.2%	0.9%	1.1%	-7.5%	-5.0%	-4.3%
O=C(C1CCCCC1)N1CCOc2ccc(CN3CCN(Cc4ccccn4)CC3)cc2C1	-9.0%	/	/	6.2%	/	/
COc1ccc(-c2cn3nc4c(nc3n2)CCCC4)cc1	/	7.0%	15.8µM*	-11.3%	-13.9%	-11.7%
COC(=O)CSc1ccccc1C(=O)OC	-11.8%	8.7%	-2.9%	-4.3%	3.2%	-4.9%
CSC1SCC2C(=O)N(C)C(C(C)C)C(=O)OCC(NC(=O)c3cnc4ccccc4n3)C(=O)NC(C)C(=O)N(C)C1C(=O)N(C)C(C(C)C)C(=O)OCC(NC(=O)c1cnc3ccccc3n1)C(=O)NC(C)C(=O)N2C (centres undefined)	?	-15.8%	/	0.0035µM*	-11.6%	?
CC1=C(C(=O)OC(C)C)C(c2cccnc2)n2ncnc2N1 (centres undefined)	28.2µM*	0.0%	-0.1%	28.2µM*	7.2%	-3.7%
Cc1ccc(-n2c(-c3c(-c4ccccc4)noc3C)n[nH]c2=S)cc1	/	70.0%	11.2µM*	/	?	-5.9%
COc1ccc2[nH]c(=O)cc(C(=O)O)c2c1	1.6%	22.4µM*	0.9%	-16.4%	-2.1%	-2.3%
O=C(Nc1ccc2c(c1)CCC2)Nc1ccc2c(c1)OCO2	i	-4.6%	1.3%	0.0%	-1.5%	-3.8%
Cc1ccc(CN2CCOc3ccc(C(C)(O)COc4ccccc4)cc3C2)o1 (centres undefined)	-8.6%	/	/	7.2%	/	/
SMILES	VACV mCherry inh	AMA1-RON2 inh	LmPK inhibitor	Vaccinia Venus	TbPYK inhibitor	RE007 growth inh
O=C(COc1ccccc1C(=O)Nc1ccccc1)Nc1cccc(Cl)c1	-6.6%	/	/	-27.7%	/	/
CC(C)N(C(=O)[C@H]1C[C@H](CC(=O)NCCC2=CCCCC2)C(=O)N2CCc3c([nH]c4cc(-c5ccco5)ccc34)[C@]12C)C(C)C	10µM*	?	/	11.2µM*	0.6%	3.0%
COc1ccc(-c2csc(NC(C)c3nc4cc(Cl)c(N5CCCCC5)cc4n3CCOCCO)n2)cc1 (centres undefined)	-15.4%	56.2%	/	?	-5.0%	-12.9%
CCCn1c(N)c(C(=O)CSc2nnc(N)s2)c(=O)[nH]c1=O	/	0.0%	/	/	0.4%	1.8%
O=C(Nc1cccc(N2CCC(NCc3cnn(-c4ccccc4)n3)CC2)c1)c1cccnc1	-12.0%	/	/	-7.8%	/	/
COc1cccc(C(=O)N/N=C(/c2ccccc2)c2ccccn2)c1	2µM*	96.4%	2.3%	?	-1.6%	-15.6%
O=C(Sc1ccc(Cl)cc1)c1ccccn1	-14.8%	39.6%	/	7.0%	-6.8%	22.4µM*
CCOc1ccc(NS(=O)(=O)c2cnc(Cl)c(Cl)c2)cc1	?	12.2%	-0.7%	12.6µM*	1.8%	0.1%
CC(=NNc1nc2ccccc2o1)c1cc2ccccc2cn1	?	?	/	0.708µM*	-4.0%	?
Cc1ccc(CN2CCOCCS2(=O)=O)cc1	-32.0%	/	/	?	/	/
Cc1nc(-c2ccc(O)c(O)c2)cs1	i	8.0%	-0.7%	-7.3%	-14.3%	-7.3%
NC[C@H]1O[C@@H](n2ccc(N)nc2=O)[C@H](O)[C@@H]1O	34.8%	2.0%	/	-9.4%	2.5%	5.3%
COc1ccc(C)cc1-n1c(-c2ccncc2)n[nH]c1=S	-12.0%	0.0%	10µM*	-6.6%	14.1µM*	10.4%
Cc1ccc(Cl)cc1NC1=C/C(=N\S(=O)(=O)c2cccs2)c2ccccc2C1=O	25.1µM*	4.47µM*	?	?	-9.2%	-17.6%
Cc1cnc(SCC2CCCO2)nc1C1CCCN(C(=O)C2=NNC(=O)CC2)C1 (centres undefined)	-14.8%	/	/	-13.1%	/	/
